Compounds without any hit were thinned out: in the full panel of roughly 83,000, 20% have a hit.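 Interpretation: 100, growth as untreated; towards 0, rising growth inhibition; 0, no net growth; 0 to -100, cell death. Compounds scoring below 10 were considered active.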 Calls of active or inactive are those of the source.
Key:
Assay in all cases: NCI-60 one-dose screen, 48 h (100 = growth as untreated, 0 = no growth, -100 = all killed)
Settings in all cases: 10 µM unless noted
BT-549 breast = test system: BT-549 breast
MDA-MB-435 melanoma = test system: MDA-MB-435 melanoma
SW-620 colon = test system: SW-620 colon
MCF7 breast = test system: MCF7 breast
HCT-116 colon = test system: HCT-116 colon
HCC-2998 colon = test system: HCC-2998 colon
KM12 colon = test system: KM12 colon

Measured: growth

C=C1C(=O)O[C@H]2[C@H]1CC/C(COC(=O)NCc1ccc(Cn3c(=O)sn(CCCCl)c3=O)cc1)=C\CC[C@@]1(C)O[C@@H]21
active: SW-620 colon -51.9% | MCF7 breast 5.59% | HCT-116 colon -63.6%
inactive: BT-549 breast 51.8% | MDA-MB-435 melanoma 26.8% | HCC-2998 colon 91.4% | KM12 colon 77.7%

Fc1ccc(Nc2nc3nonc3nc2Nc2ccc(F)cc2)cc1
active: MDA-MB-435 melanoma 5.74% | SW-620 colon 9.46% | MCF7 breast 3.66% | KM12 colon 3.91%
inactive: HCC-2998 colon 13.1%

CC(C)OC(=O)OCOP(=O)(OCOC(=O)OC(C)C)C1CCCN(O)C1=O (stereo unspecified)
inactive: BT-549 breast 22.8% | MDA-MB-435 melanoma 47.3% | SW-620 colon 32.3% | MCF7 breast 31.9% | HCT-116 colon 13.4% | HCC-2998 colon 23.7%
active: KM12 colon 9.54%

Cc1csc(NC(=O)c2sc3nc(-c4cccs4)ccc3c2N)n1
inactive: MDA-MB-435 melanoma 108% | SW-620 colon 99.4% | MCF7 breast 71.3% | HCC-2998 colon 114% | KM12 colon 92.9%

COc1ccc(Oc2nc(Nc3ccc(N4CCCCC4)nc3)ncc2NC(=O)c2cc(OC)cc(OC)c2)cc1
inactive: BT-549 breast 56.5% | SW-620 colon 30.6% | HCT-116 colon 18.8% | HCC-2998 colon 65.8% | KM12 colon 20.2%
active: MDA-MB-435 melanoma -30.6% | MCF7 breast 9.76%

From PubChem BioAssay (NCI)
